Measured values taken from PubChem BioAssay.
Values without a mark were called inactive. Where a call stands in place of a potency, no number is given. For some assays here: Potency and affinity values are given separately. Active and inactive are the calls of the source. Unless noted, the rule behind the calls is not given here.

Assays:
[1] = antimalarial activity against Dd2 strain (AID 2302;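 active = growth inhibition above 50% at the single 2 µM test dose, taken to imply half-maximal potency below 2 µM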); conditions: P. falciparum Dd2 in RBCs, LDH growth readout, 72 h; at 2 µM; stronger effect = higher value
[2] = HepG2 cytotoxicity, primary screen, cytotoxicity control for P. falciparum antimalarial project, cell-based, ATP luminescence (AID 2303;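 active = inhibition above 50%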); conditions: HepG2 viability, 24-48 h, at 10 µM, stronger effect = higher value
[3] = biological target: L-lactate dehydrogenase (Plasmodium falciparum (isolate CDC / Honduras)) (UniProt Q27743); experiment: PfLDH activity inhibition – cell lysate, 3D7 strain, counter-screen for P. falciparum growth inhibition project (AID 2304); conditions: P. falciparum 3D7 crude extract, LDH APAD/NBT absorbance; at 2 µM; stronger effect = higher value
[4] = inhibition of 3D7 malaria parasite growth – strain 3D7 (AID 2306); conditions: P. falciparum 3D7 erythrocytic growth, LDH absorbance, 72 h; at 2 µM; stronger effect = higher value
[5] = biological target: Calcium-dependent protein kinase 1 (Plasmodium falciparum (isolate 3D7)) (UniProt P62344); experiment: PfCDPK1 kinase inhibitors, biochemical, TCAMS library (AID 1159585; cut-off not given, nearly all actives have IC50 up to about 0.98 µM;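 note: inhibitors leave more ATP so luminescence rises with inhibition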); conditions: recombinant PfCDPK1, Kinase-Glo ATP depletion luminescence
[6] = biological target: Plasmodium falciparum protein kinase 6 (PK6, PF3D7_1337100) (UniProt Q8IDW1); experiment: PfPK6 kinase inhibitors, biochemical, TCAMS library (AID 1159586); conditions: recombinant PfPK6, Kinase-Glo ATP depletion luminescence
[7] = biological target: Protein kinase 7 (PK7), Plasmodium falciparum 3D7 (PF3D7_0213400) (UniProt Q7YTF7); experiment: inhibition of Plasmodium PK7 catalytic activity – biochemical, TCAMS antimalarial set, Kinase-Glo luminescence (AID 1159587); conditions: recombinant PfPK7, Kinase-Glo ATP depletion luminescence
[8] = biological target: Calcium-dependent protein kinase 4 (Plasmodium falciparum (isolate 3D7)) (UniProt Q8IBS5); experiment: PfCDPK4 kinase inhibitors, biochemical, TCAMS library (AID 1159588; cut-off not given, nearly all actives have IC50 up to about 0.91 µM); conditions: recombinant PfCDPK4, Kinase-Glo ATP depletion luminescence
Sequence of Calcium-dependent protein kinase 4 (Plasmodium falciparum (isolate 3D7)) (Q8IBS5 whole entry, looked up): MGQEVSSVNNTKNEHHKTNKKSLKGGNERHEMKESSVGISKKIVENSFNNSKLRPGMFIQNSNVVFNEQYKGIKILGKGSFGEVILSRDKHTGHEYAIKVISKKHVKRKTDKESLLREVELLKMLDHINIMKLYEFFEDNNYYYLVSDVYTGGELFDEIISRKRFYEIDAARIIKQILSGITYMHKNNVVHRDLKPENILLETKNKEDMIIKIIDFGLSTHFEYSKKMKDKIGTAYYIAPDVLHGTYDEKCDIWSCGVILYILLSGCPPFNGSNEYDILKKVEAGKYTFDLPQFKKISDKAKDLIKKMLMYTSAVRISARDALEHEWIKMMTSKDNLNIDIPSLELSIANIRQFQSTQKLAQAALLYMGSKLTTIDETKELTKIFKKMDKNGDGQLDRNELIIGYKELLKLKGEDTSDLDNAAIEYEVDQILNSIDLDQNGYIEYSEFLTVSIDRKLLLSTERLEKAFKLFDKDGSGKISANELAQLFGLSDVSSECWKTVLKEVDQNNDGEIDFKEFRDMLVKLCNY

Sequence of Calcium-dependent protein kinase 1 (Plasmodium falciparum (isolate 3D7)) (P62344 whole entry, looked up): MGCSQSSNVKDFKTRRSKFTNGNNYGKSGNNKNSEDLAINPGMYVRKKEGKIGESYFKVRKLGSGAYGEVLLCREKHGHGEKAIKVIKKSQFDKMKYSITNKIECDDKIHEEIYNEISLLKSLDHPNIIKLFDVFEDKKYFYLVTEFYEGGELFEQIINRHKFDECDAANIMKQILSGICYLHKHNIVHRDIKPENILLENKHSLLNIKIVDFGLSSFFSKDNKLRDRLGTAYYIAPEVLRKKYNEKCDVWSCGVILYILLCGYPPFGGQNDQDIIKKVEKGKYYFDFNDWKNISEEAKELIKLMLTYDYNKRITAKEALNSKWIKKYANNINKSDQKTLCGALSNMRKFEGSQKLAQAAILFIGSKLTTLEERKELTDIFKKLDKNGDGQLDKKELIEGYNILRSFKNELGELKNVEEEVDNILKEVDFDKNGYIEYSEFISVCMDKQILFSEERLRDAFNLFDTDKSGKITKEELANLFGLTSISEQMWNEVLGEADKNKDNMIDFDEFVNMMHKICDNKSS
Sequence of Protein kinase 7 (PK7), Plasmodium falciparum 3D7 (PF3D7_0213400) (Q7YTF7 1-343): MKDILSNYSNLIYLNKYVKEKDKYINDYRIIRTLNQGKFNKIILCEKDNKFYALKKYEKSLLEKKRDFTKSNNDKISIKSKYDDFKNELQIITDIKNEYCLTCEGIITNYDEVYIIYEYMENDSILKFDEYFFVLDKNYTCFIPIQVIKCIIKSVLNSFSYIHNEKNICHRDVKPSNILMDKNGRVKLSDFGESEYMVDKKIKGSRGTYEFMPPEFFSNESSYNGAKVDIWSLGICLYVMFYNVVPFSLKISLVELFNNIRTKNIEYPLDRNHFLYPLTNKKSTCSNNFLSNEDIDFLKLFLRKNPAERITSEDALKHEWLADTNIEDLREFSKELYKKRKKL
Sequence of L-lactate dehydrogenase (Plasmodium falciparum (isolate CDC / Honduras)) (Q27743 whole entry, looked up): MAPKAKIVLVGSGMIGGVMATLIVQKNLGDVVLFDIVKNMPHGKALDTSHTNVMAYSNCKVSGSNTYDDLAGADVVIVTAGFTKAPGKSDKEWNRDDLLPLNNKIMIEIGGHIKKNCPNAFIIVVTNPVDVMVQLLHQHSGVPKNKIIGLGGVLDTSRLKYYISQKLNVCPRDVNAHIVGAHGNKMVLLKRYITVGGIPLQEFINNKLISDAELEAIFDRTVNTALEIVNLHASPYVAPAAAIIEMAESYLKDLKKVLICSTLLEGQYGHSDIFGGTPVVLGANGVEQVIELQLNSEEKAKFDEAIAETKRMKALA
Sequence of Plasmodium falciparum protein kinase 6 (PK6, PF3D7_1337100) (Q8IDW1 1-305): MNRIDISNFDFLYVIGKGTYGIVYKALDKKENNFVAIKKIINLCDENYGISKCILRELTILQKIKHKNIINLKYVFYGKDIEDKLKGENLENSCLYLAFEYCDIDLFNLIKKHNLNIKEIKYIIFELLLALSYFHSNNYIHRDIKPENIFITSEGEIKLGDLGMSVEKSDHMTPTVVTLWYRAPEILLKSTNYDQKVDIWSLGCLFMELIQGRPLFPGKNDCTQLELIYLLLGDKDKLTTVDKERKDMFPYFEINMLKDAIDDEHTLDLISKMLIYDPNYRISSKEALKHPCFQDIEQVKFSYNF

Row | SMILES | growth inhibition [1] | inhibition [2] | inhibition [3] [%] | growth inhibition [4] | outcome [5] | outcome [6] | outcome [7] | outcome [8]
1 | COc1ccc(C(=O)NC(Nc2ccc([N+](=O)[O-])cc2)C(Cl)(Cl)Cl)cc1 (stereo not given) | 83% (active) | 15% | 1 | 95% (active) | inactive | inactive | inactive | inactive
2 | COc1cc2nc(C)nc(Nc3cccc(Br)c3)c2cc1OC | 82% (active) | 0% | -8 | 101% (active) | inactive | inactive | inactive | inactive
3 | CCNC(C)(C)CN(Cc1ccc(-c2ccc(C(F)(F)F)cc2)cc1)C(=O)Cn1c(CCc2cccc(F)c2F)nc(=O)c2ccccc21 | 70% (active) | 47% | -7 | 97% (active) | inactive | inactive | inactive | inactive
4 | CCOc1cc(C(C)C)ccc1C1CCN(CCCCNC(=O)c2ccc(NC(=O)c3ccc(Cl)cc3)cc2)CC1 | 98% (active) | 32% | 2 | 101% (active) | inactive | inactive | inactive | inactive
5 | O=C(Cc1cc(F)cc(F)c1)NC1CCN(c2ccnc3cc(Cl)ccc23)C1 (stereo not given) | 101% (active) | 13% | 0 | 82% (active) | inactive | inactive | inactive | inactive
6 | COc1ccc2nccc([C@@H](O)CN3CCC(NCc4ccc5nsnc5c4)CC3)c2c1 | 64% (active) | 12% | 3 | 95% (active) | inactive | inactive | inactive | inactive
7 | Cc1cccc2[nH]c(-c3ccc(-c4ccc(NC(=O)NCc5ccc(F)cc5)cc4)cc3)nc12 | 99% (active) | 70% (active) | -3 | 100% (active) | inactive | inactive | inactive | inactive
8 | CCc1sc(N2CCN(C)CC2)nc1C(=O)NCCc1ccc(Cl)c(Cl)c1 | 49% | 5% | 5 | 92% (active) | inactive | inactive | inactive | inactive
9 | CC1CCCCC1N(C)C1CCN(CCCNC(=O)C=Cc2ccccc2Cl)CC1 (stereo not given) | 14% | 30% | 3 | 100% (active) | inactive | inactive | inactive | inactive
10 | CC(C)c1ccc(NC(=O)c2ccc(C(=O)NC3CCN(CC4CCCCC4)C3)cc2)cc1 (stereo not given) | 26% | 35% | 3 | 93% (active) | inactive | inactive | inactive | inactive
11 | CN(C(=O)C(C)(C)Oc1ccc(Cl)cc1)C1CCN(CCCCCNC(=O)/C=C/c2ccc(Cl)c(Cl)c2)CC1 | 26% | 86% (active) | 0 | 96% (active) | inactive | inactive | inactive | inactive
12 | Cc1nc(-c2nc(NCCc3cnccn3)ncc2-c2ccsc2)sc1C | 40% | -7% | 0 | 98% (active) | inactive | inactive | inactive | inactive
13 | CCCCCCCN1CC[C@@H](CCCc2ccnc3ccc(OC)cc23)[C@@H](CNC)C1 | 95% (active) | 25% | -2 | 101% (active) | inactive | inactive | inactive | inactive
14 | CC(=O)Nc1ccc(S(=O)(=O)NC2=NC(C)(C)N(OCc3ccc(Cl)c(Cl)c3)C(N)=N2)cc1 | 98% (active) | 44% | 2 | 93% (active) | inactive | inactive | inactive | inactive
15 | CC(C)CC(=O)N1CCNC[C@@H]1C(=O)NCCSCc1c(F)cccc1Cl | 3% | 1% | 0 | 86% (active) | inactive | inactive | inactive | inactive
16 | Nc1nccc2ccc(Oc3ccncc3)cc12 | 81% (active) | -3% | -2 | 91% (active) | inactive | inactive | inactive | inactive
17 | c1ccc(C23N=C(Nc4nc5ccccc5[nH]4)NC2(c2ccccc2)NC(Nc2nc4ccccc4[nH]2)=N3)cc1 (stereo not given) | 89% (active) | 2% | 3 | 97% (active) | inactive | inactive | inactive | inactive
18 | O=C(NC1CCN(Cc2ccccc2O)C1)c1ccc(Cl)c(Cl)c1 (stereo not given) | 62% (active) | -9% | -1 | 92% (active) | inactive | inactive | inactive | inactive
19 | O=C(Nc1nc(-c2ccccn2)cs1)c1ccc(S(=O)(=O)N2CCc3ccccc32)cc1 | 15% | 47% | 2 | 89% (active) | inactive | inactive | inactive | inactive
20 | CCOc1ccccc1C(=O)Nc1cccc(-c2nc3ncccn3c2C)c1 | 88% (active) | 0% | -6 | 92% (active) | inactive | inactive | inactive | inactive

Row | SMILES | growth inhibition [1] | inhibition [2] | inhibition [3] [%] | growth inhibition [4] | outcome [5] | outcome [6] | outcome [7] | outcome [8]
21 | Cc1cccc(C(=O)Nc2ccnc(N(C)CCCN(C)Cc3cccc(C#N)c3)c2)c1 | 12% | 1% | -2 | 92% (active) | inactive | inactive | inactive | inactive
22 | CCCCCCN1CCCN(Cc2cccc(NC(=O)c3cc4ccccc4s3)c2)CC1 | 53% (active) | 31% | 6 | 88% (active) | inactive | inactive | inactive | inactive
23 | CCc1cc(-c2onc(C(F)(F)F)c2-c2ccccc2)c(O)cc1OC | 73% (active) | 16% | -2 | 98% (active) | inactive | inactive | inactive | inactive
24 | CC(=O)Nc1ccc(C(=O)Nc2cccc(-c3ccc(-c4nc5ccc(F)cc5[nH]4)s3)c2)cn1 | 97% (active) | 33% | 3 | 101% (active) | inactive | inactive | inactive | inactive
25 | N#CCCN1CCN(Cc2cccc(-c3ccc(-c4nc5ccccc5[nH]4)cc3)c2)CC1 | 20% | 18% | -9 | 93% (active) | inactive | inactive | inactive | inactive
26 | CC(C)(C)c1ccc(CN2CCCCC(NC(=O)c3cc(-c4cccc(F)c4)cs3)C2)cc1 (stereo not given) | 84% (active) | 8% | -3 | 98% (active) | inactive | inactive | inactive | inactive
27 | CCN(CC)C(=NCCCCCCN=C(/N=C(/N)Nc1ccc(Br)cc1)N(CC)CC)/N=C(/N)Nc1ccc(Br)cc1 | 95% (active) | -7% | -5 | 96% (active) | inactive | inactive | inactive | inactive
28 | Cc1nnsc1C(=O)Nc1cccc(-c2cccc(-c3nc4ccc(C(F)(F)F)cc4[nH]3)c2)c1 | 100% (active) | 70% (active) | 1 | 101% (active) | inactive | inactive | inactive | inactive
29 | Cn1c(NC(=O)C2CCC(CNC(=O)c3ccc(O)c(-c4cccc([N+](=O)[O-])c4)c3)CC2)nc2ccccc21 (stereo not given) | 97% (active) | 6% | -5 | 95% (active) | inactive | inactive | inactive | inactive
30 | Cc1ccc(O)c(-c2cc(C(=O)Nc3ccc(S(=O)(=O)N4CCCCC4)cc3)[nH]n2)c1 | 98% (active) | 31% | -4 | 94% (active) | inactive | inactive | inactive | inactive
31 | N#Cc1cc(C(=O)c2cc(Cl)ccc2O)cn(-c2cccc(C(F)(F)F)c2)c1=O | 7% | -1% | -2 | 87% (active) | inactive | inactive | inactive | inactive
32 | C[C@@H](CC1CCCCC1)OC(=O)N(C)[C@@H]1CCN(C#N)C1 | 96% (active) | 5% | 3 | 95% (active) | inactive | inactive | inactive | inactive
33 | COc1ccc(C2CC(c3ccccc3)=NN2C(=O)c2ccc(Br)o2)cc1 (stereo not given) | 45% | 6% | -6 | 96% (active) | inactive | inactive | inactive | inactive
34 | O=C(Nc1cccc(OC2CCN(Cc3ccccc3)CC2)c1)c1ccc(Cl)c(Cl)c1 | 45% | 16% | -4 | 101% (active) | inactive | inactive | inactive | inactive
35 | Cc1cccc2[nH]c(-c3ccc(-c4ccc(CN5CCCC(O)C5)cc4)s3)nc12 (stereo not given) | 29% | 38% | -1 | 101% (active) | inactive | inactive | inactive | inactive
36 | O=C(Nc1ccc(Cl)cc1)Nc1ccc(-c2cccc(-c3nc4ccc(F)cc4[nH]3)c2)cc1 | 96% (active) | 74% (active) | -1 | 101% (active) | inactive | inactive | inactive | inactive
37 | CC(C)CC(C)NC(=O)C1Cc2c([nH]c3cc(Cl)ccc23)C2(CCN(CCc3ccccc3)CC2)N1 (stereo not given) | 65% (active) | 15% | -1 | 95% (active) | inactive | inactive | inactive | inactive
38 | CN(C)c1ccc2nc(N)nc(N)c2c1Cl | -1% | 68% (active) | 2 | 98% (active) | inactive | inactive | inactive | inactive
39 | CN(C)Cc1ccc(-c2ccc3ccnc(N)c3c2)cc1 | 100% (active) | 20% | -1 | 100% (active) | inactive | inactive | inactive | inactive
40 | Cc1cc2nc(-c3ccc(C(=O)NC4CCN(Cc5ccccc5)CC4)s3)[nH]c2cc1C | 82% (active) | 33% | 1 | 99% (active) | inactive | inactive | inactive | inactive
